High-throughput results from PubChem.
IMPase inh: cell-permeable inhibitors of inositol monophosphatase (IMPase). CHO-M1 cells, IP1 accumulation, HTRF TR-FRET ratio. inhibition (IP1 accumulation), % at 46.1 µM. 120,000 tested, under 10 active; active = well fitted curve in the direction sought with a large enough effect in the signal ratio, not every such curve was filed as active; inconclusive = small, poorly fitted or top-dose-only effect, or a change in a side signal; inactive = no such curve, though single readings can be large or run the other way; the % refers to the signal ratio;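 also: cells stimulated with carbachol in lithium chloride buffer; plate controls were DMSO basal wells for no effect and reference inhibitor wells for full effect; higher means more IMPase inhibition seen as more IP1 and lower FRET ratio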
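In this qHTS, compounds (final up to 46 uM) act on CHO-M1 cells that are then activated through the M1 receptor with carbachol, in pH 7.4 buffer containing 50 mM LiCl, for 30 min. IP1 accumulation is quantified by the IP-One immunoassay.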
IMPase Li cell: membrane-permeable IMPase blocker, potentiated with lithium; CHO-M1 cells, IP1 TR-FRET (IP-One), carbachol + lithium; hit rate 0.35% among 210,000; Potency, µM (titrated, usually from 59.4 µM), for inactives: at the top dose activity, negative = IMPase inhibition, usual class: inhibitors; active = well fitted curve in the direction sought with a large enough effect; inconclusive = small, poorly fitted or top-dose-only effect, or another doubt; inactive = no such curve, though single readings can be large; an effect the other way counts as inactive or inconclusive;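 also: IP1 builds up when IMPase is blocked and the TR-FRET signal falls; potency is read from the fitted curve at half-maximal effect; plate controls were basal vehicle for no effect and high inhibitor control for full effect; nearly all actives have a fitted effect of over 50% in size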
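Test compounds were applied to CHO-M1 cells previously cultured for 16–30 h at 2000 per well. A small lithium amount accompanied them; after 30 min at 37C, IP1 was quantified by TR-FRET.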
ALOX12 inhib: 12-hLO (ALOX12) enzyme inhibition | Potency, µM (titrated, usually from 57.1 µM), inactives show at the top dose activity change, negative = inhibition, actives largely listed as inhibitors | P18054 | hit rate 0.12% among 150,000 | AID 1452 | purified 12-hLO, xylenol orange hydroperoxide absorbance; active = well fitted curve in the direction sought with a large enough effect; inconclusive = small, poorly fitted or top-dose-only effect, or another doubt; inactive = no such curve, though single readings can be large; an effect the other way counts as inactive or inconclusive; also: potency is read from the fitted curve at half-maximal effect; nearly all actives have a fitted effect of over 55% in size
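150 nM 12hLO, 25 mM Hepes pH 7.0 + 0.01% Triton X-100; cpd preinc 15 min RT; 40 uM arachidonic acid, 30 min RT; Fe-XO 30 min; A573/A405 ratio as read-out.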
ALDH1A1 block: inhibitors of human aldehyde dehydrogenase 1A1 | Potency, µM (series often up to 75.3 µM), for the others: top-dose activity, negative = inhibition, usual class: inhibitors | hit rate 7.3% among 220,000 | P00352 | Purified ALDH1A1, NADH fluorescence, propionaldehyde substrate;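 also: potency is read from the fitted curve at half-maximal effect; plate controls were no enzyme wells and a reference inhibitor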
Target sequence (P00352 whole entry, looked up): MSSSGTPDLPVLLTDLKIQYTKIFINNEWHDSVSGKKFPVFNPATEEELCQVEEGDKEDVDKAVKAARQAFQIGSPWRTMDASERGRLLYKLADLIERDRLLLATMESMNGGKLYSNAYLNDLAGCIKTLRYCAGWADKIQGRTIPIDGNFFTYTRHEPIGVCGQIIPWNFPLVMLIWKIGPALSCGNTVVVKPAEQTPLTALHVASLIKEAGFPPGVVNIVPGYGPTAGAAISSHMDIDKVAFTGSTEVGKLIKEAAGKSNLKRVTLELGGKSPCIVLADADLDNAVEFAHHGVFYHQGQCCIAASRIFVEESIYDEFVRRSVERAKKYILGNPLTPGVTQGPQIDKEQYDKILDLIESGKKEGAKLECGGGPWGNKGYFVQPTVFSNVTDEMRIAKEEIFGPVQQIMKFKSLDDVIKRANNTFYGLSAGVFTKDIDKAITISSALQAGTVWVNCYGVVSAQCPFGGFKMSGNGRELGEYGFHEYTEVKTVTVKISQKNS
HPGD block: blocks human HPGD enzyme activity. P15428. purified HPGD, NADH fluorescence kinetic, PGE2 substrate. Potency, µM, without a hit: at the top dose activity change, negative = inhibition, usual class: inhibitors. hit rate 4.3% among 150,000. AID 894; also: potency is read from the fitted curve at half-maximal effect
Target sequence (P15428 whole entry, looked up): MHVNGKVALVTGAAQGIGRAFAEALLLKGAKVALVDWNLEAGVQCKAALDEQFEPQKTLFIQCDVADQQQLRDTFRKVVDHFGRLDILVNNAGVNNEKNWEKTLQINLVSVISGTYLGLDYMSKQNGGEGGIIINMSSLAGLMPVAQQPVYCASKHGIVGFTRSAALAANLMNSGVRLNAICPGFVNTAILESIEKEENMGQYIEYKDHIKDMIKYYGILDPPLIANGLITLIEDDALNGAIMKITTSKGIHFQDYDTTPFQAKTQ
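20 nM HPGD preincubated 15 min at room temperature with compound in 50 mM Tris-HCl pH 8, 0.01% Tween 20. Started with 1 mM NAD+ and 30 uM prostaglandin E2; NADH fluorescence (360/450 nm) read 5 times over 30-s intervals, last minus first.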
PNC assembly inh: perinucleolar compartment assembly inhibition. PC3M PTB-GFP, PNC prevalence imaging, 16 h; active compounds read low. activity change (PNC), negative = inhibition, % at 10 µM. hit rate 3.1% among 140,000;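 active = readout at or below -70, meaning at least 70% loss of cells showing the perinucleolar compartment, a nuclear body marking cancer cells; inconclusive = readout between -30 and a set limit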;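 also: plate controls were DMSO wells for no effect and camptothecin positive control wells for full effect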
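Compounds are pinned in duplicate onto adhered PC3M cells stably expressing GFP-tagged PTB and incubated 16 h at 37 C. Cells are then fixed, nuclei stained with Hoechst, and PNC-positive cells counted.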
* hit, by the source's call; [ ] = dose if it differs, or a comment. The list is not random: actives were taken first. Their share in the collection is about 11%. Unless noted, calls follow the shape of the dose curve; as a rule, active = well fitted inhibition curve with a large enough effect (not every such curve was filed as active); inconclusive = small, poorly fitted or top-dose-only effect, or another doubt; inactive = no such curve, though single readings can be large or run the other way. Unless noted, % is scaled to controls: 0 for no effect and ±100 for the full control effect.

`COc1ccc(S(=O)(=O)NCC2CCCN(CC(C)(C)C)C2)cc1` (configuration not stated) gave IMPase Li cell 9% and ALDH1A1 block 20µM*.
CC(=O)N(c1ccccc1)C1CCCC1 was read as IMPase Li cell 5%, ALOX12 inhib 2%, ALDH1A1 block 1%, HPGD block -7% and PNC assembly inh 2.
Clc1ccccc1C(Nc1ncccn1)Nc1ncccn1 was read as IMPase Li cell 1%, ALOX12 inhib 7%[11.4 µM], ALDH1A1 block 8%[13.5 µM] and HPGD block -6%.
For C=CCN1CCN(c2nc3ccccc3nc2C#N)CC1 the results were IMPase inh -3, IMPase Li cell -11%, ALOX12 inhib -1%, ALDH1A1 block 6% and HPGD block -5%.
`COC(CSc1ncnc2c1oc1nc3c(cc12)COC(C)(C)C3)OC` gave ALDH1A1 block 3.2µM*.
CCOc1ccc2nc(SCC(=O)c3cccs3)sc2c1 was read as IMPase inh -1, IMPase Li cell 13%[38.3 µM], ALOX12 inhib -1%, ALDH1A1 block 13µM*, HPGD block 5µM* and PNC assembly inh inconclusive.
For Clc1ccc(-c2nnc3n2CCCC3)cc1Cl the results were IMPase inh -10, IMPase Li cell -11%[38.3 µM], ALOX12 inhib 5%, ALDH1A1 block -5%, HPGD block 32µM* and PNC assembly inh 97.
Cc1cc(C)nc(Sc2ncnc(N)c2[N+](=O)[O-])n1 was read as IMPase Li cell 2% and ALDH1A1 block 8%.
CC(C)CCSc1nc2c(c(=O)n(C)c(=O)n2C)n1Cc1ccccc1Cl was read as IMPase inh 12.
Screening COC(=O)c1cccc(-n2c(CCC(=O)O)ccc2-c2cccs2)c1 returned ALDH1A1 block 4µM*.
`CCCCOc1ccc(C(=O)N2CCCC2)cc1` gave IMPase inh 8, IMPase Li cell 12%[38.3 µM], ALOX12 inhib 8%, ALDH1A1 block inconclusive, HPGD block 2.2µM* and PNC assembly inh -12.
Screening CC(C)(C)CC(C)(C)NCC(=O)Nc1c2c(nc3ccccc13)CCC2 returned IMPase Li cell 29% and ALDH1A1 block 9.5µM*.
Cc1nn(-c2ccc(Cl)cc2)c2sc(C(=O)N3CCN(C(=O)c4ccco4)CC3)cc12 was read as IMPase inh -5, IMPase Li cell 3%[38.3 µM], ALOX12 inhib 1%, ALDH1A1 block 3%, HPGD block -13% and PNC assembly inh -2.
COc1cccc(-c2cc(C(=O)N3C(C)CCCC3C)no2)c1 (configuration not stated) was read as IMPase inh 6, IMPase Li cell 24%[38.3 µM], ALOX12 inhib 0%, ALDH1A1 block inconclusive, HPGD block 8.9µM* and PNC assembly inh -91*.
For Cc1ccc(-n2c(CCC(=O)O)ccc2-c2cccs2)cc1 the results were IMPase inh -2, IMPase Li cell 15%[38.3 µM], ALOX12 inhib -15%, ALDH1A1 block inconclusive, HPGD block -20% and PNC assembly inh inconclusive.
For CC1CCCN(c2ccc(C(=O)NCc3ccc4c(c3)OCO4)cc2[N+](=O)[O-])C1 (configuration not stated) the results were IMPase inh 3, IMPase Li cell 8%, ALOX12 inhib -4%, ALDH1A1 block inconclusive, HPGD block inconclusive and PNC assembly inh inconclusive.
`CCc1ccc2nc(N3C(=O)C(O)=C(C(=O)c4ccco4)C3c3cccs3)sc2c1` (configuration not stated) gave IMPase inh -13, IMPase Li cell -29%, ALOX12 inhib 6%, ALDH1A1 block -3%, HPGD block 20µM* and PNC assembly inh -100*.
For COc1ccc(C(=O)CCN2CCc3cc(OC)c(OC)cc3C2)cc1 the results were IMPase Li cell 2% and ALDH1A1 block 0.22µM*.
For CC(C)(C)c1ccc(C(=O)Nc2ccc(C=C(C#N)C#N)cc2)cc1 the results were IMPase Li cell -3%, ALOX12 inhib -5%, ALDH1A1 block 4µM*, HPGD block -16% and PNC assembly inh -134*.
Cc1ccc(CNC(=O)c2sccc2-n2cccc2)cc1 was read as IMPase inh 1, IMPase Li cell 22%[38.3 µM], ALOX12 inhib -4%, ALDH1A1 block inconclusive, HPGD block 13µM* and PNC assembly inh inconclusive.
Screening O=C(CCc1c[nH]c2ccccc12)NC1CC1 returned IMPase inh -3, IMPase Li cell 20%[38.3 µM], ALOX12 inhib 2%, ALDH1A1 block 5%, HPGD block 16µM* and PNC assembly inh -11.
`O=C1[C@H]2CCC=C[C@H]2[C@H](c2cccc(Br)c2)N1Cc1ccccc1` gave IMPase Li cell 3%, ALOX12 inhib -5%[0.00818 µM], ALDH1A1 block -10% and HPGD block -10%.
CSc1ccccc1C(=O)N1CCN(c2cccc(Cl)c2)CC1 was read as IMPase Li cell 13% and ALDH1A1 block -1%.
Screening CCN(CC)CC#CC(C)OCOCC#CCOC (configuration not stated) returned IMPase inh -1, IMPase Li cell 5%[38.3 µM], ALOX12 inhib -2%, ALDH1A1 block -2%, HPGD block -2% and PNC assembly inh 22.
O=C(O)c1ccc(S(=O)(=O)c2ccc3c(c2)C(=O)N(CC2CCCO2)C3=O)cc1 (configuration not stated) was read as IMPase inh 2, IMPase Li cell -4%[38.3 µM], ALOX12 inhib -3%, ALDH1A1 block -5%, HPGD block -9% and PNC assembly inh -100*.
For COc1ccc(C(=O)c2ccc(OC)c(N)c2)cc1N the results were IMPase inh -2, IMPase Li cell 9%[38.3 µM], ALOX12 inhib 9%, ALDH1A1 block 20µM*, HPGD block -32% and PNC assembly inh 20.
CCCCn1c(=O)c2c(c3ccccc31)OCC(=O)N2 was read as IMPase inh 7, IMPase Li cell -2%[38.3 µM], ALOX12 inhib 4%, ALDH1A1 block 20µM*, HPGD block -11% and PNC assembly inh 19.
COc1cc2c(=O)n(Cc3ccco3)c(=O)n(CC(=O)c3ccc(Br)cc3)c2cc1OC was read as IMPase inh -2, IMPase Li cell inconclusive, ALOX12 inhib 0%, ALDH1A1 block 0.4µM*, HPGD block -3% and PNC assembly inh 18.
`Nn1c(Cc2ccc(Br)cc2)n[nH]c1=S` gave IMPase Li cell 0% and ALDH1A1 block 11µM*.
